Target: T1, Testis-specific serine/threonine-protein kinase 2 (Homo sapiens) (UniProt Q96PF2)
T1 sequence (whole entry): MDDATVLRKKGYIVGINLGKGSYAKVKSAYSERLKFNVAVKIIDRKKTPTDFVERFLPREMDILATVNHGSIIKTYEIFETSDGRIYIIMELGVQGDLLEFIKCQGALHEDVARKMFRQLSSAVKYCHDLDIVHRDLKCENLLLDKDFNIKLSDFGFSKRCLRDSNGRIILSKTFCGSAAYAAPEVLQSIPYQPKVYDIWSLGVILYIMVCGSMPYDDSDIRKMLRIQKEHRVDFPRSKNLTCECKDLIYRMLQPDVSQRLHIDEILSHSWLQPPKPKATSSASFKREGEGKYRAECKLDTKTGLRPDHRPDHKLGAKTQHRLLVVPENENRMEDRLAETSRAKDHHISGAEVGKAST
Conditions: at 1 µM

SMILES	residual activity
CC(C)[C@H](CO)Nc1nc(Nc2cc(N)cc(Cl)c2)c2ncn(C(C)C)c2n1	91%
Cc1ccc(S(=O)(=O)/C=C/C#N)cc1	92%
Cc1cc2ncc(-c3ccccc3)nc2cc1C	91%
Oc1c2ccccc2c2c3c(cccc13)N=N2	92%
CN(C)CCCn1cc(C2=C(c3c[nH]c4ccccc34)C(=O)NC2=O)c2ccccc21	103%
CC(C)n1cnc2c(NCc3ccccc3)nc(NCCCO)nc21	86%
CC(=O)O/N=C1\C(=C2\C(=O)Nc3cc(Br)ccc32)Nc2ccccc21	79%
CC(C)c1nn(-c2c(Cl)cccc2Cl)c2nc(Cc3ccc(OCCO)cc3)[nH]c(=O)c12	93%
COc1cc2ncnc(Nc3ccc(O)c(Br)c3)c2cc1OC	93%
Nc1nc(Nc2ccc(S(N)(=O)=O)cc2)nn1C(=S)Nc1c(F)cccc1F	61%
CCC(=O)Nc1ccc2ncnc(Nc3cccc(Br)c3)c2c1	95%
N#Cc1cnc2cnc(NCc3cccnc3)cc2c1Nc1ccc(F)c(Cl)c1	14%
CC[n+]1c(/C=C/N(C)c2ccccc2)n(-c2ccccc2)c2ccc(-c3nc4ccccc4s3)cc21	104%
NC(=O)c1ccc2[nH]c(-c3ccc(Oc4ccc(Cl)cc4)cc3)nc2c1	98%
Nc1ccc2ncnc(NCCc3ccc(Oc4ccccc4)cc3)c2c1	106%
Cc1nc2cc3nc(-c4cccs4)cnc3cc2n1C	104%
COc1ccc2c(c1)c(C1=C(c3c[nH]c4ccccc34)C(=O)NC1=O)cn2CCCN(C)C	81%
O=C(Nc1cccc(Nc2cc(Nc3cccc(C(F)(F)F)c3)ncn2)c1)C1CC1	91%
O=C1Cc2c([nH]c3ccc(Br)cc23)-c2ccccc2N1	96%
O=C1Nc2ccc(Cl)cc2/C1=C/c1cc(Cl)c(O)c(Cl)c1	76%
COc1cc2ncc(-c3ccccc3)nc2cc1OC	76%

— ChEMBL document CHEMBL2218924, “A broad activity screen in support of a chemogenomic map for kinase signalling research and drug discovery” (Biochem J, 2013)
